Experimental findings from the supplement of paper PMC3545927 are described below.

The list shows a part of the results. How many sequences the whole screen found active is unknown.

The target in the assay is furin, P09958. As to the kind of experiment: furin cleavage Z-score vs untreated control; higher = more cleavage, active = 3.5 or more, inactive = 1 or less, 8 variable residues between constant flanks. In a few lines: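 Reactions of 0.01 ml ran for 7.5, 15 or 30 min in 50 mM HEPES pH 7.5 with CaCl2 and NaCl, at 1:10 enzyme:substrate. In them, purified furin acted on bead-held 8-mer peptides fused to a cDNA oligonucleotide. The cleavage Z-score was obtained by lowess-adjusting log sequencing counts of released DNA against furin-free reactions and scaling by median absolute deviation.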
Chain of furin, P09958 (P09958 whole entry, the tested form may be a part): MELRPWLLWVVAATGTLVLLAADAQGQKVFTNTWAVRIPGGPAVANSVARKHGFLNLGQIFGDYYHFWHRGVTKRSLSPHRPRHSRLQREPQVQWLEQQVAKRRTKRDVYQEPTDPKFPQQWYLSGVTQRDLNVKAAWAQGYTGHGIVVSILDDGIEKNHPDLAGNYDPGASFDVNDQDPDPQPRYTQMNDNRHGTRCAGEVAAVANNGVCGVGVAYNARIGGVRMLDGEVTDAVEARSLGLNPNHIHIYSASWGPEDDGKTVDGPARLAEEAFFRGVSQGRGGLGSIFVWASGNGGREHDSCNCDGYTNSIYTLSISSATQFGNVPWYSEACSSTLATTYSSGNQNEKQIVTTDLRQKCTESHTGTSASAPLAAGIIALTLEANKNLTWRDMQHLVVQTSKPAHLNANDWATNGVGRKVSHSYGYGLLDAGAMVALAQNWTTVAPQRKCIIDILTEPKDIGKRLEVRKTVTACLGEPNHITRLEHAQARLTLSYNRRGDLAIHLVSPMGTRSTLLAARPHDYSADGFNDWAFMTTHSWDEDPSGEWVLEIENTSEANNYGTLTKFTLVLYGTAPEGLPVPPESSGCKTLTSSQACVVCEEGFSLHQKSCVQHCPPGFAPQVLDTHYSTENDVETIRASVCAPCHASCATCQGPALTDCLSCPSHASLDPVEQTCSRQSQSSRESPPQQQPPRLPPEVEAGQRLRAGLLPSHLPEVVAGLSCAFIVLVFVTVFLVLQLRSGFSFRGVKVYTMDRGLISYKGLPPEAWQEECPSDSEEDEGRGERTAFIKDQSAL

For the sequence CASPLTTSQTAGNASASA [HC1060], the “furin cleavage Z-score” value is, setting by setting: (7.5 min) 0.0213 (inactive); (15 min) -0.739 (inactive); (30 min) 0.362 (inactive).

For the sequence CAEPKRIKKSAGNASASA [FS-157], the “furin cleavage Z-score” value (7.5 min) is 3.63 (active), the “furin cleavage Z-score” value (15 min) was 4.2 (active) and the “furin cleavage Z-score” value (30 min) was determined as 3.26.

For CARLYREKKSAGNASASA [FS-1651], the “furin cleavage Z-score” value by setting is: (7.5 min) 0.828 (inactive); (15 min) 2.77; (30 min) 3.88 (active).

For the sequence CAEPGREKKSAGNASASA [FS-414], the “furin cleavage Z-score” value is, setting by setting: (7.5 min) -0.759 (inactive); (15 min) 0.432 (inactive); (30 min) -0.848 (inactive).

As to CALSNRTMKSAGNASASA [FS-615], the “furin cleavage Z-score” value is 1.04 (7.5 min), -0.454 (inactive) (15 min) and 0.561 (inactive) (30 min).

With CARLHQWISSAGNASASA [HC1140], the “furin cleavage Z-score” value reads like this: (7.5 min) 0.126 (inactive); (15 min) -1.75 (inactive); (30 min) -1.83 (inactive).

For the sequence CAEPPCHRPSAGNASASA [HC2339], the “furin cleavage Z-score” value reads like this: (7.5 min) 0.111 (inactive); (15 min) -0.455 (inactive); (30 min) -0.0572 (inactive).

Take CASFARIKKWAGNASASA [FS-717]: the “furin cleavage Z-score” value is, setting by setting: (7.5 min) -0.31 (inactive); (15 min) -0.161 (inactive); (30 min) 1.88.

CAMLYRHKKSAGNASASA [FS-829]: the “furin cleavage Z-score” value is, setting by setting: (7.5 min) 0.949 (inactive); (15 min) 1.65; (30 min) 1.42.

On to CAIKCRTKKSAGNASASA [FS-803], for which the “furin cleavage Z-score” value (7.5 min) turned out to be 1.77, the “furin cleavage Z-score” value (15 min) is 4.04 (active) and the “furin cleavage Z-score” value (30 min) is 3.26.

With CAEKARKGKSAGNASASA [FS-413], the “furin cleavage Z-score” value runs as follows: (7.5 min) -1.2 (inactive); (15 min) -1.61 (inactive); (30 min) -0.85 (inactive).

With CALKARRKKSAGNASASA [FS-176], the “furin cleavage Z-score” value was 7.34 (active) (7.5 min), 8.84 (active) (15 min) and 7.56 (active) (30 min).

In the case of CALYDVVTKLAGNASASA [HC1458], the “furin cleavage Z-score” value is, setting by setting: (7.5 min) 0.188 (inactive); (15 min) 0.0294 (inactive); (30 min) -0.805 (inactive).

CAWCTTPCSGAGNASASA [HC1948]: the “furin cleavage Z-score” value is, setting by setting: (7.5 min) 1.23; (15 min) 0.244 (inactive); (30 min) 1.72.

On to CAEVECHRPSAGNASASA [HC2352], for which the “furin cleavage Z-score” value (7.5 min) amounted to 1.1, the “furin cleavage Z-score” value (15 min) was 0.203 (inactive) and the “furin cleavage Z-score” value (30 min) is 0.236 (inactive).

Take CAFREVPCHRAGNASASA [HC2427]: the “furin cleavage Z-score” value (7.5 min) is 0.22 (inactive), the “furin cleavage Z-score” value (15 min) is 0.297 (inactive) and the “furin cleavage Z-score” value (30 min) was 0.623 (inactive).

For CAPERLASCRAGNASASA [HC387], the “furin cleavage Z-score” value is -0.263 (inactive) (7.5 min), 0.599 (inactive) (15 min) and 1.53 (30 min).

As for CAVSCCSMSYAGNASASA [HC2017], the “furin cleavage Z-score” value reads like this: (7.5 min) 0.592 (inactive); (15 min) -0.576 (inactive); (30 min) 1.57.

As for CASSNQLQRRAGNASASA [NG1], the “furin cleavage Z-score” value by setting is: (7.5 min) 0.397 (inactive); (15 min) 2.01; (30 min) -0.568 (inactive).

On to CAGSHRRQRRAGNASASA [FS-434], for which the “furin cleavage Z-score” value by setting is: (7.5 min) 9.09 (active); (15 min) 10.6 (active); (30 min) 8.98 (active).

In the case of CAAISRRQRRAGNASASA [FS-743], the “furin cleavage Z-score” value reads like this: (7.5 min) 6.03 (active); (15 min) 8.53 (active); (30 min) 7.79 (active).

CAKRSRDARRAGNASASA [FS-45]: the “furin cleavage Z-score” value was 1.61 (7.5 min), -0.052 (inactive) (15 min) and 2.16 (30 min).

On to CAARMILMTHAGNASASA [HC1581], for which the “furin cleavage Z-score” value was -0.255 (inactive) (7.5 min), -1.76 (inactive) (15 min) and -1.15 (inactive) (30 min).

On to CAAYMNTPGLAGNASASA [HC931], for which the “furin cleavage Z-score” value (7.5 min) is -0.513 (inactive), the “furin cleavage Z-score” value (15 min) was -1.08 (inactive) and the “furin cleavage Z-score” value (30 min) is 0.157 (inactive).

Turning to CAMEPCSQHLAGNASASA [HC1719], the “furin cleavage Z-score” value reads like this: (7.5 min) 2.46; (15 min) 0.794 (inactive); (30 min) 2.77.

Regarding CAGDDDDKAGAGNASASA [EK1], the “furin cleavage Z-score” value was -2.21 (inactive) (7.5 min), -1.96 (inactive) (15 min) and 0.274 (inactive) (30 min).
